Compound activity as filed in PubChem.
Shown is part of a subset that was picked to be rich in hits.
KDM5B inh: KDM5B demethylase inhibition. AID 1347165. Q9UGL1. hit rate 2.6% among 220,000. KDM5B demethylase, FDH-coupled NADH fluorescence (FDH is formaldehyde dehydrogenase). Potency, µM (doses to about 57.7 µM), actives largely listed as inhibitors; active means well fitted inhibition curve with a large enough effect; further: 0% is about no effect; nearly all actives have a fitted effect of over 70% in size
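Inhibition is measured as reduced NADH fluorescence generation from FDH coupling to formaldehyde release. Truncated KDM5BΔAP at 200 nM final acts on H3K4me3 peptide (12.5 µM in substrate mix) in pH 7.5 HEPES buffer with Tween-20, 30 min, room temperature.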
Numbers without * were called inactive. Potency means the concentration at half of the fitted maximal effect.

Screening Clc1cc(N2CCCCC2)n2nccc2n1 returned KDM5B inh inactive.
`COc1ccc(-c2cnc3n[nH]c(-c4sccc4C)c3n2)cc1` gave KDM5B inh inactive.
`COCCn1c(C)cnc1CC1CCN(C(=O)c2ccc(C)s2)CC1` gave KDM5B inh inactive.
For COCCNC(=O)C1CCCN(C(=O)c2cc3ccccc3[nH]2)C1 (configuration not stated) the results were KDM5B inh inactive.
`O=C(Cc1cccs1)N1CCC2(CC1)CC(N(Cc1ccc(F)cc1)C1CC1)CCO2` (configuration not stated) gave KDM5B inh inactive.
For COc1ccccc1-c1cnc(Nc2cccc(N[S+](C)(=O)[O-])c2)c2c1CCO2 the results were KDM5B inh 25µM*.
`O=C(Nc1c(-c2ccc(F)cc2)nc2ccccn12)c1ccc(F)cc1` gave KDM5B inh inactive.
For CCc1ccc(N2CC(c3noc(-c4ccc(OC)cc4OC)n3)CC2=O)cc1 (configuration not stated) the results were KDM5B inh 32µM*.
For COc1cccc(-c2cc(-c3cccc(OC)c3)[nH]n2)c1 the results were KDM5B inh inactive.
For COC(=O)c1ccc2nc(C[C@@H]3C[C@@H](C(C)C)[C@H](CNCc4ccccc4F)C=C3C)[nH]c2c1 the results were KDM5B inh inactive.
O=C(c1ccccc1)N1CCc2nnc(C3CC3)n2CC1 was read as KDM5B inh inactive.
COc1ccc2oc(=O)c(C(=O)NCc3ccc(C)cc3)cc2c1 was read as KDM5B inh inactive.
For O=C(O)CCn1cc(C(C(=O)O)N2CCN(Cc3ccccc3)CC2)c2ccc(F)cc21 (configuration not stated) the results were KDM5B inh inactive.
CS(=O)(=O)N1CCC(Cc2ccc(C(=O)NCCN3CCOCC3)cc2)CC1 was read as KDM5B inh inactive.
CC1(C(=O)NCc2cc(F)ccc2F)CCCCC(=O)N1 (configuration not stated) was read as KDM5B inh inactive.
For Cn1cc(-c2cc(C(F)F)c3c(C4CC4)nn(CC(=O)O)c3n2)cn1 the results were KDM5B inh inactive.
O=C(NCc1nnc2n1C(C(=O)O)CC2)c1ccc2c(c1)OC(F)(F)O2 (configuration not stated) was read as KDM5B inh 25µM*.
COc1ccccc1CNC(=O)CC(C)n1ccc(C)n1 (configuration not stated) was read as KDM5B inh inactive.
Screening O=C(NC1CC1)c1cc2sccc2n1Cc1ccccc1Cl returned KDM5B inh inactive.
For COc1cccc(C(=O)OC(C)C(=O)C23CC4CC(CC(C4)C2)C3)c1OC (configuration not stated) the results were KDM5B inh inactive.
`CCc1nnsc1C(=O)NC(C)c1ccc(SC)cc1` (configuration not stated) gave KDM5B inh inactive.
COc1ccc(C(=O)N[C@H]2CCN3C(=O)c4cc(Br)ccc4NC(=O)[C@@H]3C2)cc1 was read as KDM5B inh inactive.
Screening Cc1nc(NC2CCCCC2)ncc1C(=O)O returned KDM5B inh 32µM*.
O=C(CCc1cccnc1)N1CC(COc2ccccc2)C2(C1)CN(c1ccccc1)C2 (configuration not stated) was read as KDM5B inh inactive.
For CCOC(=O)C1CCC(CNC(=O)Nc2c(NC)c3ccccc3oc2=O)CC1 (configuration not stated) the results were KDM5B inh inactive.
Screening O=C(Nc1ccccc1)N1CCOC(CN(C(=O)c2ccco2)C2CCCC2)C1 (configuration not stated) returned KDM5B inh inactive.
O=C(CCc1nc2ccccc2[nH]1)N1CCC(c2noc(-c3ccccn3)n2)C1 (configuration not stated) was read as KDM5B inh inactive.
`COCc1ccc(C(=O)N2CCCC(CCc3cccc(OC)c3)C2)o1` (configuration not stated) gave KDM5B inh inactive.
For O=C(O)c1cc(N2CCOCC2)ccn1 the results were KDM5B inh inactive.
Screening Cc1cc(NC(=O)Cn2ccn3nc(-c4ccccc4)c(CO)c3c2=O)no1 returned KDM5B inh inactive.
`CCC(=O)N1c2ccccc2NC2=C(C(=O)CC(C)(C)C2)C1c1ccc(OC)c(OC)c1` (configuration not stated) gave KDM5B inh inactive.
Screening N#Cc1c(NC(=O)c2ccnn2C(F)F)sc2c1CCC2 returned KDM5B inh inactive.
`O=C1CCN(S(=O)(=O)c2cccs2)CCCCCCN1` gave KDM5B inh inactive.
Screening Cc1ccc(CNC(=O)c2ccc(-c3ccc(N4CCCCC4)nc3)cc2)o1 returned KDM5B inh 20µM*.
Screening O=C(CCNc1c(-c2cccc(F)c2)nc2cnccn12)NCc1ccccc1F returned KDM5B inh 28µM*.
`O=C(NCc1ccc(C(F)(F)F)cc1)C1CN(c2cccc(Cl)c2)C(=O)N1` (configuration not stated) gave KDM5B inh inactive.
N#CCc1nc(N)c2ccccc2n1 was read as KDM5B inh inactive.
Screening CCOC(=O)C(NC(=O)/C=C/c1cccs1)C(=O)OCC returned KDM5B inh inactive.
For COc1ccccc1-c1[nH]nc2ncc(C(=O)N(C)c3ccccc3)nc12 the results were KDM5B inh inactive.
`COc1ccc(CCC(=O)N2CCN(c3ccc(OC)cc3)CC2)cc1` gave KDM5B inh inactive.
`Cc1noc(NC(=O)CSc2nccn2-c2ccccc2)n1` gave KDM5B inh inactive.
`COCC(=O)NC[C@H]1CCN(Cc2ccccc2)C[C@H]1N(C)C` gave KDM5B inh inactive.
Screening Cc1ccc(C(=O)N2CCC3(CC2)NC(=O)N(c2ccccc2)N3)cc1 returned KDM5B inh inactive.
`Cn1cc(S(=O)(=O)NC2CC(c3cc(N4CCC(O)C4)ncn3)C2)cn1` (configuration not stated) gave KDM5B inh inactive.
`OC[C@@H]1O[C@H](CN(Cc2cccc(Cl)c2)Cc2cccc(Cl)c2)[C@H](N2CCN(c3ccccn3)CC2)[C@@H]1O` gave KDM5B inh 25µM*.
`N#C/C(=C/c1ccc(SC(F)(F)F)cc1)C(=O)NC1CC1` gave KDM5B inh inactive.
Screening CCOc1ccc(C(=O)NCCc2csc(-c3cccc(C)c3)n2)cc1 returned KDM5B inh inactive.
CC(=O)N1CC(CO)C2(CCN(C(=O)Cc3ccccc3Cl)CC2)C1 (configuration not stated) was read as KDM5B inh inactive.
Cc1noc(C)c1-c1cccc(CCOc2cnc3c(ccn3CC(=O)O)c2)c1 was read as KDM5B inh 40µM*.
`Cc1ccc(NC(=O)N2CCC(OC3CCN(S(C)(=O)=O)CC3)CC2)cc1` gave KDM5B inh inactive.
Screening CNC(=O)[C@@H]1CN(S(=O)(=O)c2cccc(Cl)c2)C[C@H]1C1CCN(C)CC1 returned KDM5B inh inactive.
Screening Cc1nc(-c2cccc(N3CC(C(=O)NCc4ccccc4C)CC3=O)c2)no1 (configuration not stated) returned KDM5B inh inactive.
`CC(C)C(=O)Nc1ccccc1Br` gave KDM5B inh inactive.
CN(C)C[C@@H]1CN(c2ccccn2)C[C@H]1NC(=O)NC1CCCCC1 was read as KDM5B inh 32µM*.
`CN1CC2(CCN(C(=O)Cc3cccc(F)c3)CC2)CC1C(=O)N1CCOCC1` (configuration not stated) gave KDM5B inh inactive.
Screening CCN(CC)C(=O)c1ccc2oc(CN3CCN(C(=O)Nc4cccc(Cl)c4C)CC3)nc2c1 returned KDM5B inh inactive.
`COc1cccc(NC(=O)c2ccc(-c3nnc4ccc(NC(=O)C5CCC5)cn34)cc2)c1` gave KDM5B inh 25µM*.
